# About 1,500 (3.8%) of roughly 39,000 compounds were called active. This is one part of a sample in which actives are shown more often than they occur.
# Tested on: HSkMC (human skeletal muscle cells)
# Test: cytotoxicity call (relative viability < 0.9)
# Details: 10 µM
row,SMILES,cytotoxicity call
1,C[C@@H]1CN([C@@H](C)CO)C(=O)Cc2cc(NC(=O)Nc3ccc(C(F)(F)F)cc3)ccc2O[C@H]1CN(C)Cc1ccccc1,inactive
2,C[C@@H]1CN([C@@H](C)CO)C(=O)c2c(c3ccccc3n2C)-c2ccccc2CO[C@H]1CN(C)Cc1ccc(C(F)(F)F)cc1,active
3,COc1ccc(S(=O)(=O)N(C)C[C@H]2Oc3c(NC(=O)c4cc(C)nn4C)cccc3C(=O)N([C@H](C)CO)C[C@@H]2C)cc1,inactive
4,C[C@@H]1CN([C@@H](C)CO)C(=O)c2cc(NC(=O)Nc3ccccc3)ccc2O[C@@H](C)CCCCO[C@H]1CN(C)Cc1ccc(C(F)(F)F)cc1,active
5,O=C(C[C@H]1C[C@@H]2c3cc(NC(=O)NC4CCCC4)ccc3O[C@@H]2[C@H](CO)O1)NCc1ccc(-c2ccccc2)cc1,inactive
6,CNC1C(O)C(NC)C2OC3(O)C(=O)CC(C)OC3OC2C1O.Cl.Cl (stereo not given),inactive
7,C[C@H]1CN([C@@H](C)CO)C(=O)c2cccc(NC(=O)Nc3ccc(C(F)(F)F)cc3)c2O[C@H]1CN(C)Cc1ccccc1,inactive
8,COc1ccccc1C(=O)Nc1ccc2c(c1)C(=O)N(C)[C@@H]1CC[C@H](CC(=O)NCc3ccc(Cl)c(Cl)c3)O[C@H]1CO2,inactive
9,COc1ccc(NC(=O)Nc2ccc3c(c2)CC(=O)N([C@@H](C)CO)C[C@@H](C)[C@H](CN(C)CC2CCCCC2)O3)cc1,inactive
10,COc1cccc(S(=O)(=O)Nc2ccc3c(c2)[C@H]2C[C@@H](CC(=O)NCc4ccccc4F)O[C@@H](CO)[C@H]2O3)c1,inactive
11,C[C@@H]1CN([C@@H](C)CO)C(=O)c2cc(NC(=O)NC3CCCCC3)ccc2O[C@@H]1CN(C)Cc1ccc(-c2ccccc2)cc1,active
12,C=C1C(=O)OC2C1CCC(C)=CCCC1(C)OC21 (stereo not given),active
13,C[C@@H]1CN([C@H](C)CO)C(=O)c2cccc(NC(=O)Nc3ccc(C(F)(F)F)cc3)c2O[C@@H]1CN(C)Cc1ccc(Cl)c(Cl)c1,active
14,C[C@H](CO)N1C[C@H](C)[C@@H](CN(C)Cc2ccncc2)Oc2ccc(NS(=O)(=O)c3ccc(F)cc3)cc2C1=O,inactive
15,Cc1ccc(S(=O)(=O)Nc2ccc3c(c2)C(=O)N([C@@H](C)CO)C[C@H](C)[C@@H](CN(C)Cc2ccc(C(F)(F)F)cc2)O3)cc1,inactive
16,O=C(O)[C@H](O)c1ccc(F)cc1,inactive
17,C[C@H](CO)N1C[C@H](C)[C@@H](CN(C)Cc2ccc(-c3ccccc3)cc2)Oc2ccc(NS(=O)(=O)c3ccccc3)cc2CC1=O,inactive
18,C[C@H](CO)N1C[C@H](C)[C@H](CN(C)Cc2ccccc2)Oc2ncc(-c3cccc(C(F)(F)F)c3)cc2C1=O,inactive
19,C[C@@H]1CN([C@@H](C)CO)C(=O)c2cccc(NC(=O)Nc3ccc(C(F)(F)F)cc3)c2O[C@H]1CN(C)C(=O)Nc1ccc2c(c1)OCO2,inactive
20,C[C@H]1CCCCO[C@@H](CN(C)Cc2ccc(C(=O)O)cc2)[C@@H](C)CN([C@@H](C)CO)C(=O)c2cc(NC(=O)c3ccccc3)ccc2O1,inactive

row,SMILES,cytotoxicity call
1,CCS(=O)(=O)N1C[C@]2(CCN(CC2)C(=O)NC2CCCC2)c2c(n(c3cc(ccc23)OC)C)[C@@H]1CO,inactive
2,Cc1ccc(S(=O)(=O)Nc2ccc3c(c2)CC(=O)N([C@H](C)CO)C[C@H](C)[C@@H](CN(C)Cc2ccc(-c4ccccc4)cc2)O3)cc1,inactive
3,Cc1noc(C)c1S(=O)(=O)Nc1ccc2c(c1)C(=O)N([C@H](C)CO)C[C@H](C)[C@@H](CN(C)Cc1ccc(C(F)(F)F)cc1)OCCCC[C@@H](C)O2,inactive
4,O=C(C[C@@H]1CC[C@H](NC(=O)Nc2ccc3c(c2)OCO3)[C@H](CO)O1)NCCCN1CCOCC1,inactive
5,COc1ccc(-c2cnc3c(c2)C(=O)N([C@H](C)CO)C[C@@H](C)[C@H](CN(C)C(=O)Cc2cccnc2)O3)cc1,inactive
6,Cc1cccc(S(=O)(=O)N2C[C@@H](O)COC[C@@H]3O[C@H](CC(=O)NCCCN4CCOCC4)CC[C@H]32)c1,inactive
7,COc1cccc(S(=O)(=O)N[C@H]2CC[C@@H](CCn3cc(-c4ccccc4OC)nn3)O[C@@H]2CO)c1,inactive
8,Cc1ccc(S(=O)(=O)N[C@H]2C=C[C@H](CC(=O)NCCN3CCCCC3)O[C@@H]2CO)cc1,inactive
9,C[C@@H]1CCCCO[C@@H](CN(C)C(=O)NC2CCCCC2)[C@@H](C)CN([C@H](C)CO)C(=O)c2cc(NC(=O)Nc3ccc(C(F)(F)F)cc3)ccc2O1,active
10,COc1ccc(CN(C)C[C@H]2OCCCC[C@@H](C)Oc3ccc(NC(=O)Nc4cccc5ccccc45)cc3C(=O)N([C@@H](C)CO)C[C@H]2C)cc1,active
11,C[C@H]1CN([C@@H](C)CO)C(=O)Cc2cc(NC(=O)C3CCCCC3)ccc2O[C@@H]1CN(C)Cc1ccc(C(F)(F)F)cc1,inactive
12,COc1ccc(S(=O)(=O)Nc2ccc3c(c2)C(=O)N([C@H](C)CO)C[C@H](C)[C@H](CN(C)C(=O)NC2CCCCC2)OCCCC[C@H](C)O3)cc1,inactive
13,COc1cccc(S(=O)(=O)N(C)C[C@@H]2Oc3ncc(C#CC(C)C)cc3C(=O)N([C@@H](C)CO)C[C@@H]2C)c1,inactive
14,CC1(C)C(=O)NCCN1C(=O)c1ccco1,inactive
15,COc1ccc(C#Cc2cccc(-c3nc(C(=O)N4CCN(Cc5ccccc5)CC4)cc4c3[C@H](CCO)N(S(=O)C(C)(C)C)C4)c2)cc1OC (stereo not given in full),inactive
16,C[C@H]1CN([C@@H](C)CO)C(=O)c2cccc(NS(=O)(=O)c3cccs3)c2O[C@H]1CN(C)S(=O)(=O)c1ccc(F)cc1,inactive
17,O=C(CCCN1CCC(O)(c2ccc(Cl)cc2)CC1)c1ccc(F)cc1,inactive
18,CCN(CC)C(=S)SSC(=S)N(CC)CC,active
19,C[C@H]1CN([C@@H](C)CO)C(=O)Cc2cc(NS(=O)(=O)c3ccc(Cl)cc3)ccc2O[C@H]1CN(C)Cc1ccc(Oc2ccccc2)cc1,active
20,COc1ccc2c3c(n(c2c1)C)[C@H](CO)N(C[C@]13CN(C1)C(=O)CN(C)C)C(=O)CN(C)C,inactive

row,SMILES,cytotoxicity call
1,COC(=O)C[C@H]1CC[C@H](N)[C@@H](CO)O1,inactive
2,N[C@H](C(=O)O)[C@@H](OCc1ccccc1)C(=O)O,inactive
3,CC(C)CC(=O)Nc1cncc(-c2ccc3[nH]nc(-c4nc5cncc(-c6cccc(F)c6)c5[nH]4)c3c2)c1,active
4,C[C@@H]1CN([C@@H](C)CO)C(=O)c2c(c3ccccc3n2C)-c2ccccc2CO[C@H]1CN(C)C(=O)c1cc(Cl)cc(Cl)c1,inactive
5,C[C@@H]1CN([C@@H](C)CO)C(=O)c2cc(NC(=O)Nc3cccc4ccccc34)ccc2O[C@@H](C)CCCCO[C@H]1CN(C)CC1CC1,inactive
6,CN(C)CCCNC(=O)C[C@H]1CC[C@H]2[C@@H](COC[C@@H](O)CN2S(=O)(=O)c2ccc(Cl)cc2)O1,inactive
7,CCCCCCCCCCCCCCCCOP(=O)([O-])OCC[N+](C)(C)C,inactive
8,Cc1noc(C)c1S(=O)(=O)Nc1ccc2c(c1)CC(=O)N([C@H](C)CO)C[C@H](C)[C@@H](CN(C)S(=O)(=O)c1cn(C)cn1)O2,inactive
9,Cc1noc(C)c1NC(=O)N(C)C[C@H]1Oc2c(NC(=O)C3CCOCC3)cccc2C(=O)N([C@H](C)CO)C[C@H]1C,inactive
10,COCC#Cc1ccc2c(c1)O[C@H](CN(C)S(=O)(=O)c1ccc(F)cc1)[C@H](C)CN([C@@H](C)CO)S2(=O)=O,inactive
11,CC(C)NC(=O)Nc1cccc2c1O[C@H](CN(C)C(=O)Nc1ccc3c(c1)OCO3)[C@@H](C)CN([C@@H](C)CO)C2=O,inactive
12,C[C@@H]1CN([C@@H](C)CO)C(=O)c2cccc(NC(=O)Nc3cccc4ccccc34)c2O[C@@H]1CN(C)Cc1ccc(Cl)c(Cl)c1,inactive
13,c1ccc(Nc2ncnc3sc(-c4ccccc4)cc23)cc1,inactive
14,O=C(NCC1CC1)c1cc2c(c(-c3cccc(-c4ccccc4F)c3)n1)[C@@H](CCO)N(C(=O)CC1CC1)C2,inactive
15,C[C@@H]1CN([C@@H](C)CO)C(=O)c2cc(NS(=O)(=O)c3ccc(F)cc3)ccc2O[C@H]1CN(C)Cc1ccc(-c2ccccc2)cc1,inactive
16,COc1ccc2c3c([nH]c2c1)[C@@H](CO)N(CC1CCOCC1)C[C@]13CCN(CC1)C(=O)C1CCOCC1,inactive
17,C[C@@H]1CCCCO[C@@H](CN(C)Cc2ccc(C(F)(F)F)cc2)[C@@H](C)CN([C@@H](C)CO)C(=O)c2cc(NS(=O)(=O)c3ccccc3)ccc2O1,inactive
18,C[C@H]1CCCCO[C@H](CN(C)Cc2ccc(C(=O)O)cc2)[C@@H](C)CN([C@@H](C)CO)C(=O)c2cc(NC(=O)C3CCCCC3)ccc2O1,inactive
19,C[C@@H]1CN([C@H](C)CO)C(=O)Cc2cc(NC(=O)Nc3ccc(C(F)(F)F)cc3)ccc2O[C@H]1CN(C)Cc1ccc2c(c1)OCO2,inactive
20,C[C@@H]1CCCCO[C@H](CN(C)C(=O)Nc2ccc(F)cc2)[C@H](C)CN([C@@H](C)CO)C(=O)c2cc(NC(=O)CCCN(C)C)ccc2O1,inactive
